# Assay results: PubChem BioAssay AID1794808 (University of Kansas High Throughput Screening Laboratory, 2022)
# Hit rate of the full screen: of about 210,000 compounds, about 520 (0.25%) were called active. For the sample, actives were picked, then their nearest neighbours and some compounds at random. Values without a mark were called inactive. Rule as the data show it: active = inhibition above about 50%; inactive = the rest.
# Test system: Plasmodium falciparum apicoplast DNA polymerase (apPOL)
# Assay: Pf-apPOL inhibitors, biochemical, fluorescence (AID 1794808)
# Details: Recombinant Pf-apPOL, molecular beacon fluorescence, 1.5 h; at 10 µM; active compounds read high
row,SMILES,inhibition
1,CCn1cc(C(=O)NCc2cccc(C)c2)c2cccnc21,-12.8%
2,CCC1(c2ccccc2)C(=O)NC(=O)N(C)C1=O (stereo not given),-0.8%
3,CCC1(c2ccccc2)C(=O)NC(=O)N(C(=O)c2ccccc2I)C1=O (stereo not given),-1.8%
4,Cc1nnc(SCc2nc3ccccc3c(=O)n2-c2ccccc2Cl)s1,0.3%
5,CCCCC1(c2ccccc2)C(=O)NC(=O)NC1=O,81.2% (active)
